Reference: PubChem BioAssay AID624170 (National Center for Advancing Translational Sciences (NCATS), 2012)
“And” between values parts separate entries of the source, which are not always exact repeats. Equal values may be shown once. In all, about 410,000 compounds went through this assay and about 850 (0.21%) were called active. About 2% were inconclusive and are not listed. Calls come from the whole dose curve; as a rule, active = well fitted inhibition curve with a large enough effect; inconclusive = small, poorly fitted or top-dose-only effect, or another doubt; inactive = no such curve, though single readings can be large or run the other way. This excerpt belongs to a sample that is enriched for actives. A structure can be active in one record and inactive in another. Square brackets hold non-standard residues; d marks the D form. Side chains are listed from the residue outwards. Peptide text beside a SMILES is read from it. * marks the point of attachment. X1 = CCC(C)C(N)C1=NC(C(=O)*)CS1; Orn = NCCC[CH](N)C(=O)O

target: Glutaminase kidney isoform, mitochondrial (Homo sapiens) (UniProt O94925); experiment: qHTS for Inhibitors of Glutaminase (GLS); settings: GLS enzymatic activity, qHTS titration; series mostly up to 45.5 µM; activity change, negative = inhibition: at the top concentration
From the text: Glutaminase (GLS) catalyzes the hydrolysis of glutamine into glutamate and ammonia. It plays a critical role in glutaminolysis, which is an important energy source for proliferating cells. It was shown that c-Myc, an oncogenic transcription factor known to regulate microRNAs and to stimulate cell proliferation, increases glutamine metabolism by stimulating the expression of GLS via direct suppression of miR23a and miR23b.
GLS is also thought to play a pathogenic role on HAD using a human HIV-1 infected macrophage system. […] GLS inhibition limits glutamate release and provides neuroprotection against HIV-1 infected macrophages.
The overall goal of this project is to identify small molecule inhibitors of GLS through quantitative high throughput screening (qHTS) of the MLSMR. A validated potent and selective inhibitor can be used as a tool molecule to further study the pharmacology of its target as well as explore its potential therapeutic application in cancer and inflammatory neurological disorders, such as HIV1-associated dementia (HAD) and multiple sclerosis.
NIH Chemical Genomics Center [NCGC]
NIH Molecular Libraries Probe Centers Network [MLPCN]
Assay Submitter (PI): Barbara S. Slusher, Johns Hopkins University
Three 3 uL of hKGA is dispensed into black well 1536-well plates in 45 mM KH2PO4 (pH 8.2), 0.02% Tween-20. Then 23 nL of compounds are added through pin tool transfer. To this, 1 uL of 1mM L-Glutamine and 1 uL of a solution of L-Glutamateoxidase, HRP, Amplex red are added. Plate is centrifuged for 25 sec before an initial fluorescence read is obtained on the ViewLux, after 30 min of RT incubation, the final read is taken on the ViewLux.
% is set by controls: 0 for no effect and ±100 for the full control effect; potency is the fitted concentration of half-maximal effect.

Glutaminase kidney isoform, mitochondrial (Homo sapiens), sequence (O94925 whole entry, looked up, canonical isoform): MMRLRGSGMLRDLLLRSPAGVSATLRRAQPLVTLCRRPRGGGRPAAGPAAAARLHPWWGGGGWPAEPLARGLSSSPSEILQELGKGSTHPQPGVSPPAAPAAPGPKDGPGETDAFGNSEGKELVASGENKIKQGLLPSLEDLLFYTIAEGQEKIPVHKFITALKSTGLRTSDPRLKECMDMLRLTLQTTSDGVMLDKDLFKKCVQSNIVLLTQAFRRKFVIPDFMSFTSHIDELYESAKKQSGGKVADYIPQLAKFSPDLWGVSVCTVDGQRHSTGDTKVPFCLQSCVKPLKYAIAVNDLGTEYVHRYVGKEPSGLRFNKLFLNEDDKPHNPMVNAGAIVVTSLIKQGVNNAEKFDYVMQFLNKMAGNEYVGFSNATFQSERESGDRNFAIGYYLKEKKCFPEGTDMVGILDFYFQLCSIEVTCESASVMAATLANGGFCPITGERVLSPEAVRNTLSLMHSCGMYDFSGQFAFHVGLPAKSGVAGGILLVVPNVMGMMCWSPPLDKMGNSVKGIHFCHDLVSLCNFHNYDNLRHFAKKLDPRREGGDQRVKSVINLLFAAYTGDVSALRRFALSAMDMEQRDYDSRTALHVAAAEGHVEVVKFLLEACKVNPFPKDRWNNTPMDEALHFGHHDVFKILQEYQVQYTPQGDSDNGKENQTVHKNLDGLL

SMILES | activity change, negative = inhibition | Potency
Cc1ccc(NC(=O)Cn2sc3ccccc3c2=O)cc1 |  | 7.08 µM (active)
Cn1cnc2c1c(=O)n(Cc1ccccc1C#N)c(=O)n2C | -19% (inactive) | 
CCN1C(=O)c2cccc3c(S(=O)(=O)Nc4ccccc4O)ccc1c23 |  | 11.2 µM (active)
COc1ccc(OC)c([C@H](O)CNC(=O)CN)c1 | -13.6% [at 20 µM] (inactive) | 
O=C(Nc1ccc(Oc2ccccc2)cc1)C1CCN(S(=O)(=O)c2ccc(Cl)cc2)CC1 | -5.18% (inactive) | 
Nc1ccc2nc3c(=O)[nH]c(=S)[nH]c3nc2c1 |  | 3.16 µM (active)
CC(NC(=O)CCc1cn(Cc2ccccc2Cl)c2ccccc12)c1ccccc1 (configuration not stated) | -0.697% (inactive) | 
O=C(CCSCc1ccccc1F)N1CCN(c2ccc(Cl)cc2)CC1 | 0.607% (inactive) | 
O=S(=O)(N1CCCCC1)N1CCNCC1 |  | 15.8 µM (active)
COc1ccc(N2CCN(S(=O)(=O)CCNC(=O)C(c3ccccc3)c3ccccc3)CC2)cc1 | 6.36% (inactive) | 
COC(=O)[C@@H]1CC2=CC(=O)CC[C@]2(C)[C@@]23O[C@@H]2C[C@@]2(C)[C@@H](CC[C@@]24CCC(=O)O4)[C@H]13 | 11.8% (inactive) | 
CCOc1cccc(/C=N/N2C(=O)CSC2=S)c1O |  | 10 µM (active)
O=S(O)CNc1ccc(S(=O)(=O)c2ccc(NCS(=O)O)cc2)cc1 | -9.19% (inactive) | 
COc1ccc2c(c1)c(=O)c(S(=O)(=O)c1ccc(F)cc1)cn2CC(=O)Nc1ccc(C)cc1C | 4.91% (inactive) | 
COc1cc(NC(=O)c2nn(-c3ccc(C)cc3)c(=O)c3c2c2ccccc2n3C)cc(OC)c1OC | -5.7% (inactive) | 
CC(C)OCCCNc1nc2c(c(=O)n(Cc3ccccc3F)c(=O)n2C)n1C |  | 12.6 µM (active)
Cc1cccc(C(C)C)c1NC(=O)C(NS(=O)(=O)c1cccc2nsnc12)c1ccccc1 (configuration not stated) | -0.851% (inactive) | 
COc1ccc(-n2c(O)c(C=NCC(c3ccco3)N3CCCC3)c3ccccc3c2=O)cc1OC (configuration not stated) | -0.259% (inactive) | 
CCOC(=O)c1ccccc1NC(=O)CCc1c(C)nc2c(c1C)c(=O)n(C)c(=O)n2C | -6.2% (inactive) | 
CCN(CC)S(=O)(=O)c1ccc2c3c(cccc13)C(=O)S2 | -7.06% (inactive) | 
Cc1ccc(CSc2nc3ccsc3c(=O)n2CCC(C)C)cc1 | 6.64% (inactive) | 

SMILES | activity change, negative = inhibition | Potency
CC1(C)SC2C(NC(=O)COc3ccccc3)C(=O)N2C1C(=O)O (configuration not stated) |  | inactive and 8.91 µM (active)
CCOc1ccc(N/C(N)=N/c2nc(C)c(C)c(=O)[nH]2)cc1 | 4.49% (inactive) | 
CCCc1c2oc(C(=O)O)cc(=O)c2cc2c(=O)cc(C(=O)O)n(CC)c12 | -0.467% (inactive) | 
CCOC(=O)CN1C(C(=O)c2ccccc2)=C(OC(=O)C(C)(C)C)c2ccccc2S1(=O)=O | -4.55% (inactive) | 
CC(=O)OCC(=O)[C@@]1(O)CC[C@@H]2[C@H]3CCC4=CC(=O)C=C[C@]4(C)[C@]3(F)[C@@H](O)C[C@@]21C | 1.13% [at 20 µM] (inactive) | 
NC(=O)[C@H]1CC2(CC(c3cccc(NC(=O)[C@H]4CCC(=O)N4)c3)=NO2)CN1C(=O)c1ccccc1C(=O)c1ccccc1 (some centres not stated) | 7.06% (inactive) | 
CC(=O)c1ccc(NC(=O)COc2ccccc2-c2nc(-c3ccccc3)no2)cc1 | 1.67% (inactive) | 
Cc1ccc(Cl)cc1NC(=O)CCC(=O)N1CC(C)Sc2ccccc21 (configuration not stated) | 8.36% (inactive) | 
Cn1c(=O)n(Cc2c(F)cccc2Cl)c(=O)c2c1nc1n2CCN1c1ccc(F)cc1 | 0.648% (inactive) | 
COc1nc(NC2CCCCC2)nc(N2CCCCCC2)n1 | -4.19% (inactive) | 
C[C@@H]1C[C@H]2[C@@H]3C[C@H](F)C4=CC(=O)C=C[C@@]4(C)[C@]3(F)[C@H](O)C[C@]2(C)[C@@]1(O)C(=O)CO | 0.486% [at 20 µM] (inactive) | 
CCOC(=O)C1=CCC2C(=O)N(Cc3ccccc3)C(=O)C12 (configuration not stated) | 5.61% (inactive) | 
O=C(O)CCC(=O)O | -1.49% (inactive) | 
CCC(=O)Nc1cccc(C2=NOC3(C2)C[C@@H](C(N)=O)N(C(=O)c2cc([N+](=O)[O-])cc([N+](=O)[O-])c2C)C3)c1 (some centres not stated) | -2.13% (inactive) | 
O=C1c2c(O)cccc2[C@@H]([C@@H]2O[C@H](CO)[C@@H](O)[C@H](O)[C@H]2O)c2cc(CO)cc(O)c21 | -1.67% (inactive) | 
CC(C)c1ccc(NS(=O)(=O)c2ccc3[nH]cc(C(=O)NC4CCCC4)c(=O)c3c2)cc1 | -9.07% (inactive) | 
CC[C@]1(C)CC(=O)NC1=O | 0.282% (inactive) | 
C=C1C(=CC=C2CCC[C@@]3(C)[C@@H]2CC[C@H]3[C@H](C)CCCC(C)C)C[C@@H](O)C[C@@H]1O | -7.16% (inactive) | 
O=C(OCc1ccccc1)c1ccc(O)cc1 | 16.9% (inactive) | 
FC(F)(F)C1CCCN(c2nsc3ccccc23)C1 (configuration not stated) |  | 7.94 µM (active)
CCN(C(=O)COC(=O)/C=C/c1nc2ccccc2s1)C1CCS(=O)(=O)C1 (configuration not stated) | -13.8% (inactive) | 

SMILES | activity change, negative = inhibition | Potency
CCc1cc2c(cc3c(=O)n(CC(=O)N4CCN(c5cc(Cl)ccc5C)CC4)ncn32)s1 | 2.45% (inactive) | 
Cc1cc2nc(NC(=O)c3ccc(S(=O)(=O)N4CCOCC4)cc3)sc2cc1C | -6.57% (inactive) | 
O=C1CSC(=S)N1/N=C/c1ccc(O)c([N+](=O)[O-])c1 | -1.11% (inactive) | 
COCCn1c(Cc2cccn2C)nnc1SCC(=O)Nc1nccs1 | -12.2% (inactive) | 
COc1ccc(OC)c(NC(=O)CSc2nc3cccnc3n2C)c1 | -1.35% (inactive) | 
CCOc1ccc(-n2c(O)c(/C=N/Nc3nc(C)cc(C)n3)c3ccccc3c2=O)cc1 |  | 11.2 µM (active)
CCOc1ccc(-n2c(C)nc3c(cnn3-c3ccc(C)cc3)c2=O)cc1 | -4.38% (inactive) | 
COc1ccc(CNC(=O)C(Cc2ccccc2)n2cccc2)cc1 (configuration not stated) | -3.68% (inactive) | 
CCC(C)C(N)C1=NC(C(=O)NC(CC(C)C)C(=O)NC(CCC(=O)O)C(=O)NC(C(=O)NCCCCC2NC(=O)C(CC(N)=O)NC(=O)C(CC(=O)O)NC(=O)C(Cc3cnc[nH]3)NC(=O)C(Cc3ccccc3)NC(=O)C(C(C)CC)NC(=O)C(CCCN)NC2=O)C(C)CC)CS1 (stereo not drawn) (cyclo(DNK([Ile-Glu-Leu-X1])[Orn]IFH); configuration not given here) | 5.57% (inactive) | 
COc1ccc(-c2ccc(=O)n(CC(=O)Nc3ccc(Br)cc3F)n2)cc1 | -2.19% (inactive) | 
Cc1cc(C)c2c(c1)c(C)cc1nnc(SCC(=O)NCc3ccco3)n12 | -0.984% (inactive) | 
CC(C)(C)C(=O)NCCCNc1ccc([N+](=O)[O-])cc1 | -9.97% (inactive) | 
O=C(O)CC(Cc1ccccc1)C(=O)Nc1ccc([N+](=O)[O-])cc1 (configuration not stated) | 1.28% (inactive) | 
CN(C(=O)COC(=O)c1cc(-c2ccco2)nc2ccccc12)C1CCS(=O)(=O)C1 (configuration not stated) |  | 10 µM (active)
CC(C)CCN(C(=O)Nc1ccc(Cl)c(Cl)c1)C(C)c1cccs1 (configuration not stated) | 6.32% (inactive) | 
CCOc1cc(/C=N/n2cnnc2)c(Br)cc1O | 27.6% (inactive) | 
Cn1cnc2c1c(=O)n(Cc1c(Cl)cccc1Cl)c(=O)n2C |  | 20 µM (active)
COc1ccc(C2(C#N)CCC(C(=O)O)CC2)cc1OC1CCCC1 (configuration not stated) | 86.3% (inactive) | 
CCOc1cccc2c1N[C@@H](c1ccc(C(=O)O)cc1)[C@H]1CC=C[C@@H]21 |  | 3.98 µM (active)
COc1cc(OC)cc(C(=O)Nc2cc3nn(-c4ccccc4)nc3cc2Cl)c1 | -7.39% (inactive) | 
C=CCn1c(Cn2nnc3ccccc32)nnc1SCC(=O)N/N=C/c1cc(Br)cc(OC)c1O | 28.5% (inactive) | 

SMILES | activity change, negative = inhibition | Potency
CNC(=O)CN1C(=O)c2cccnc2Sc2ccccc21 | 6.23% (inactive) | 
CCN1C(=O)c2ccccc2S(=O)c2ccc(C(=O)NCc3ccc(F)cc3)cc21 (configuration not stated) | -0.753% (inactive) | 
CC1(C)O[C@@H]2C[C@@H]3[C@H]4C[C@@H](F)C5=CC(=O)C=C[C@]5(C)[C@@]4(F)[C@@H](O)C[C@]3(C)[C@]2(C(=O)CO)O1 | -9.75% (inactive) | 
N#C/C(=C\c1cccc(F)c1)c1nc(-c2cc3c(ccc4ccccc43)oc2=O)cs1 | 9.66% (inactive) | 
COc1ccc(CCC(=O)NCCc2csc(-c3ccc(Cl)cc3)n2)cc1 | 2.21% (inactive) | 
COc1cc([C@H](Cc2ccccc2)NC(C)=O)oc(=O)c1 |  | 17.8 µM (active)
COc1ccc(Br)cc1CNC(=O)c1cc(=O)[nH]c2ccc(S(=O)(=O)N3CCCC3)cc12 | -6.81% (inactive) | 
COC(=O)Cc1ccc(OCC(=O)NC2CCCC2)cc1 | 5.37% (inactive) | 
CCC(C)Nc1oc(-c2ccc(COc3ccc(Cl)cc3)o2)nc1C#N (configuration not stated) | 11.6% (inactive) | 
COc1cc(C[C@H]2NCCc3cc(O)c(O)cc32)cc(OC)c1OC | 20% (inactive) | 
Cc1nc(N2CCOCC2)c2c(C(=O)NCc3cccc(Cl)c3)c(C)oc2n1 | 0.0319% (inactive) | 
CCC(CCC(C)C1CCC2C3CC=C4CC(O)CC[C@@]4(C)C3CC[C@@]12C)C(C)C (some centres not stated) | 0.242% (inactive) | 
COc1ccc2oc(C(=O)NCC(Cc3ccccc3)N(C)C)c(C)c2c1 (configuration not stated) | 11% (inactive) | 
Cc1c(Cl)cccc1NC(=O)C1CCCN(c2ncnc3onc(C)c23)C1 (configuration not stated) | -6.23% (inactive) | 
CC[C@]1([C@H]2O[C@@H]([C@@H]3O[C@](O)(CO)[C@@H](C)C[C@H]3C)C[C@H]2C)CC[C@@H]([C@]2(C)CC[C@@]3(C[C@@H](O)[C@@H](C)[C@@H]([C@H](C)[C@H](OC)[C@H](C)C(=O)O)O3)O2)O1 | 0.877% (inactive) | 
CC(=O)OC1C([N+]2(C)CCCCC2)C[C@H]2C3CC[C@H]4C[C@H](OC(C)=O)C([N+]5(C)CCCCC5)CC4(C)C3CCC12C (some centres not stated) | 4.13% (inactive) | 
CCC(C)C1OC2(C=CC1C)CC1CC(C/C=C(/C)C(OC3CC(OC)C(OC4CC(OC)C(NC(C)=O)C(C)O4)C(C)O3)C(C)/C=C\C=C3\COC4C(O)C(C)=CC(C(=O)O1)C34O)O2 (configuration not stated) | -26.7% (inactive) | 
CCOC(=O)c1cc2c(=O)n3ccccc3nc2n(CC2CCCO2)c1=NC(=O)c1ccc(C(C)(C)C)cc1 (configuration not stated) | 1.12% (inactive) | 
Cc1ccccc1NC(=O)c1cc2c([nH]c1=O)CC(C)(C)CC2=O | -24% (inactive) | 
